The values below come from PubChem BioAssay (NCATS).

Each structure is given as a SMILES string. Results filed as inconclusive are left out. Values without a mark were called inactive. Activity calls are given as the source filed them. Calls follow the shape of the dose curve; as a rule, active = well fitted curve in the direction sought with a large enough effect; inconclusive = small, poorly fitted or top-dose-only effect, or another doubt; inactive = no such curve, though single readings can be large; an effect the other way counts as inactive or inconclusive.
Potency is read from the fitted curve at half-maximal effect.

Tested on in one assay: not listed separately
The assay is described as follows: P-glycoprotein substrates identified in KB-8-5-11 adenocarcinoma cell line, qHTS therapeutic library screen (AID 1346987). Also: nearly all actives have a fitted effect of over 65% in size. As to activity change, negative = cytotoxicity: % is scaled to controls: 0 for no effect and ±100 for the full control effect. As to conditions: KB-8-5-11 (P-gp overexpressing) viability, CellTiter-Glo, 72 h; series mostly up to 44.5 µM; activity change, negative = cytotoxicity: at the top concentration. In short, it runs like this: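 Compounds are pinned in dose-response onto KB-8-5-11 cells (500 cells/well, colchicine-free medium) and left 72 h at 37 degree C. CellTiter-Glo luminescence then yields AC50 values.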
Take `O=C(c1ccc(F)c(F)c1Nc1ccc(I)cc1F)N1CC(O)([C@@H]2CCCCN2)C1`: the Potency is 20.6 µM (active).

As for `Fc1ccccc1CNCc1ccc(-c2ccnc3[nH]ccc23)cc1`, the Potency was 11.6 µM (active).

As to `CC[C@H]1OC(=O)[C@H](C)[C@@H](O[C@H]2C[C@@](C)(OC)[C@@H](O)[C@H](C)O2)[C@H](C)[C@@H](O[C@@H]2O[C@H](C)C[C@H](N(C)C)[C@H]2O)[C@](C)(O)C[C@@H](C)/C(=N/OCOCCOC)[C@H](C)[C@@H](O)[C@]1(C)O`, the “activity change, negative = cytotoxicity” value is 6.71%.

With `Cc1cc(CN)cc(C)c1NC(=O)c1ccc(-c2cc(Cl)ccc2Cl)o1`, the Potency was 20.6 µM (active).

For `COc1cc(N2CCN(C(C)=O)CC2)ccc1Nc1ncc(Cl)c(Nc2ccc(N3CCN(C(C)=O)CC3)cc2OC)n1`, the Potency was 20.6 µM (active).

`COCCNCc1ccc(-c2cc3nccc(Oc4ccc(NC(=S)NC(=O)Cc5ccc(F)cc5)cc4F)c3s2)nc1`: the Potency is 16.4 µM (active).

In the next assay the test system is Zika virus NS2B-NS3 protease (linked construct). Description: Confirmatory screen NINDS AMC qHTS for Zika virus inhibitors (AID 1347152). Also: nearly all actives have a fitted effect of over 70% in size. As to conditions: Purified linked NS2B-NS3, AMC substrate fluorescence; series mostly up to 110 µM; activity change, negative = inhibition: at the top concentration. In short, it runs like this: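 IC50s from 4-parameter Hill fits of percent inhibition, based on AMC fluorescence gain (340/450 nm) over 15 min with 10 microM Bz-Nle-KRR-AMC. Enzyme: 1 nM linked NS2B-NS3 in Tris-HCl pH 8.0; 15-min compound preincubation.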
Turning to `CN(Cc1ccc(C(=O)O)cc1)c1ccc(OCc2c(-c3c(Cl)cccc3Cl)noc2C2CC2)nc1C(F)(F)F`, the Potency was 13.9 µM (active).

Take `CS(=O)(=O)c1ccc(-c2cn3ccccc3n2)cc1`: the Potency is 21.5 µM (active).

In the case of `CN(CC(=O)N(Cc1ccc(C2CCCCC2)cc1)c1ccc(C(=O)O)cc1)S(=O)(=O)c1c(F)c(F)c(F)c(F)c1F`, the Potency was 19.7 µM (active).

A further assay concerns Zika virus NS2B-NS3 protease (unlinked complex). The assay is described as follows: Confirmatory screen GU AMC qHTS for Zika virus inhibitors (AID 1347153).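 Also: enzyme at 25 nM with substrate at 10 µM below its Km of 18.3 µM; nearly all actives have a fitted effect of over 70% in size.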 As to conditions: Recombinant NS2B-NS3 protease, AMC substrate fluorescence; series mostly up to 111 µM; activity, negative = inhibition: at the top concentration. The method in brief:
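Noncovalent NS2B hydrophilic domain/NS3 protease complex (25 nM) in 10 mM Tris-HCl pH 8.0, 0.01% Tween 20 was preincubated 15 min at room temperature with compounds. Then 10 µM AMC substrate (Km 18.3 µM) was added; fluorescence was read over 15 min and fitted to a 4-parameter Hill equation.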
As to `CN(Cc1ccc(C(=O)O)cc1)c1ccc(OCc2c(-c3c(Cl)cccc3Cl)noc2C2CC2)nc1C(F)(F)F`, the Potency is 13.9 µM (active).

In the case of `CS(=O)(=O)c1ccc(-c2cn3ccccc3n2)cc1`, the Potency was 24.1 µM (active).

On to `CN(CC(=O)N(Cc1ccc(C2CCCCC2)cc1)c1ccc(C(=O)O)cc1)S(=O)(=O)c1c(F)c(F)c(F)c(F)c1F`, for which the Potency was 22.1 µM (active).

Tested on in the next assay: not listed separately
The assay is described as follows: Confirmatory screen GU Rhodamine qHTS for Zika virus inhibitors qHTS (AID 1347157). Also: nearly all actives have a fitted effect of over 70% in size. As to conditions: purified enzyme assay, Rhodamine110 substrate fluorescence, 15 min; series mostly up to 114 µM; activity change, negative = inhibition: at the top concentration. In short, it runs like this:
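Noncovalent NS2B hydrophilic domain/NS3 protease complex (25 nM final) in 10 mM Tris-HCl pH 8.0, 0.01% Tween 20, preincubated 15 min with compounds (up to 114 microM), then 1.5 microM Rhodamine110 substrate. Fluorescence change over 15 min fitted to 4-parameter Hill.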
On to `CN(Cc1ccc(C(=O)O)cc1)c1ccc(OCc2c(-c3c(Cl)cccc3Cl)noc2C2CC2)nc1C(F)(F)F`, for which the Potency was 2.21 µM (active).

For `CN(CC(=O)N(Cc1ccc(C2CCCCC2)cc1)c1ccc(C(=O)O)cc1)S(=O)(=O)c1c(F)c(F)c(F)c(F)c1F`, the Potency is 3.5 µM (active).

Regarding `Cc1ccn(-c2cc(Cl)ccc2[C@@H](Oc2cc(-c3ccc(C[C@H](N)C(=O)O)cc3)nc(N)n2)C(F)(F)F)n1`, the Potency is 22.1 µM (active).

A further assay has as its system Zika virus NS2B-NS3 protease (unlinked complex). The assay is described as follows: Primary screen GU Rhodamine qHTS for Zika virus inhibitors: Unlinked NS2B-NS3 protease assay (AID 1347159). Also: nearly all actives have a fitted effect of over 60% in size. As to activity change, negative = inhibition: % is scaled to controls: 0 for no effect and ±100 for the full control effect. The settings on record: Recombinant ZIKV NS2B-NS3 protease, Rhodamine110 substrate fluorescence; series mostly up to 107 µM; activity change, negative = inhibition: at the top concentration. In short, it runs like this:
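Buffer 10 mM Tris-HCl pH 8.0, 0.01% Tween 20. Unlinked protease 25 nM; compound preincubation 15 min, RT, protected from light. Substrate Rhod110, 1.5 microM; ~15% conversion in 15 min.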
For the compound `C[N+]1(C)[C@@H]2CC[C@H]1CC(OC(=O)C(O)c1ccccc1)C2` (some centres undefined), the “activity change, negative = inhibition” value was 0%.

As to `O=C(c1ccc(F)c(F)c1Nc1ccc(I)cc1F)N1CC(O)([C@@H]2CCCCN2)C1`, the “activity change, negative = inhibition” value was 145%.

Take `CCNC(=O)[C@@H]1CCCN1C(=O)[C@H](CCCN=C(N)N)NC(=O)[C@H](CC(C)C)NC(=O)[C@@H](CC(C)C)NC(=O)[C@H](Cc1ccc(O)cc1)NC(=O)[C@H](CO)NC(=O)[C@H](Cc1c[nH]c2ccccc12)NC(=O)[C@H](Cc1cnc[nH]1)NC(=O)[C@@H]1CCC(=O)N1`: the “activity change, negative = inhibition” value was 0% [at 57.1 µM].

Regarding `CC(CCC1(O)OC2CC3C4CC=C5CC(O[C@@H]6O[C@H](CO)[C@@H](O[C@@H]7O[C@H](CO)[C@@H](O)[C@H](O)[C@H]7O)[C@H](O)[C@H]6O[C@@H]6O[C@@H](C)[C@H](O)[C@@H](O)[C@H]6O)CCC5(C)C4CCC3(C)C2C1C)CO[C@@H]1O[C@H](CO)[C@@H](O)[C@H](O)[C@H]1O` (some centres undefined), the “activity change, negative = inhibition” value is 1.68% [at 32.5 µM].

As for `CN([C@H]1c2cc(OCCCC(F)(F)F)ccc2OC(C)(C)[C@@H]1O)S(C)(=O)=O`, the “activity change, negative = inhibition” value is -8.28%.

Take `Cn1c(NC[C@@H](N)Cc2ccccc2)nc(-c2ccncc2)c(-c2ccc3ccccc3c2)c1=O`: the “activity change, negative = inhibition” value was 129%.

As for `CCCCC(=O)N(Cc1ccc(-c2ccccc2-c2nn[nH]n2)cc1)C(C(=O)O)C(C)C` (centres undefined), the “activity change, negative = inhibition” value is 10.9%.

`Nc1nc(NCC2CCC(CNS(=O)(=O)c3cccc4ccccc34)CC2)nc2ccccc12` (centres undefined): the “activity change, negative = inhibition” value was 317%.

For the compound `COc1ccc(NS(=O)(=O)c2sc3ccc(Cl)cc3c2C)cc1N1CCNCC1`, the “activity change, negative = inhibition” value was 106%.

As for `CCC(=O)c1cc(-c2ccc(Cl)cc2)n(-c2ccc(S(N)(=O)=O)cc2)c1C`, the “activity change, negative = inhibition” value is -26.5%.

Take `Fc1ccccc1CNCc1ccc(-c2ccnc3[nH]ccc23)cc1`: the “activity change, negative = inhibition” value is 79.4%.

For `CN(Cc1ccc(C(=O)O)cc1)c1ccc(OCc2c(-c3c(Cl)cccc3Cl)noc2C2CC2)nc1C(F)(F)F`, the Potency was 2 µM (active).

In the case of `Cc1nc(C)c2c(n1)N(Cc1ccc(-c3ccccc3-c3nn[nH]n3)cc1)C(=O)CC2`, the “activity change, negative = inhibition” value is -22%.

For the compound `C=CC(=O)N1CCN(C(=O)c2cc(-c3cc(Cl)ccc3Cl)c(Cl)cc2OC)CC1`, the “activity change, negative = inhibition” value is -13.7%.

Take `CC[C@H]1OC(=O)[C@H](C)[C@@H](O[C@H]2C[C@@](C)(OC)[C@@H](O)[C@H](C)O2)[C@H](C)[C@@H](O[C@@H]2O[C@H](C)C[C@H](N(C)C)[C@H]2O)[C@](C)(O)C[C@@H](C)/C(=N/OCOCCOC)[C@H](C)[C@@H](O)[C@]1(C)O`: the “activity change, negative = inhibition” value was 0%.

For the compound `Cc1cc(CN)cc(C)c1NC(=O)c1ccc(-c2cc(Cl)ccc2Cl)o1`, the “activity change, negative = inhibition” value is 162%.

On to `CC1(C)SC2C(NC(=O)[C@H](C(=O)O)c3ccsc3)C(=O)N2C1C(=O)O` (some centres undefined), for which the “activity change, negative = inhibition” value was -8.28%.

Turning to `Cc1cc(C)c(-c2csc(NC(=O)c3ccccc3)n2)c(C)c1`, the “activity change, negative = inhibition” value was 60.8%.

Regarding `COc1c(N2CC3CCCNC3C2)c(F)cc2c(=O)c(C(=O)O)cn(C3CC3)c12` (centres undefined), the “activity change, negative = inhibition” value is 10.3%.

Take `COc1cc(N2CCN(C(C)=O)CC2)ccc1Nc1ncc(Cl)c(Nc2ccc(N3CCN(C(C)=O)CC3)cc2OC)n1`: the “activity change, negative = inhibition” value is 50.4%.

Consider `CN(CC(=O)N(Cc1ccc(C2CCCCC2)cc1)c1ccc(C(=O)O)cc1)S(=O)(=O)c1c(F)c(F)c(F)c(F)c1F`, for which the Potency was 2.51 µM (active).

Turning to `CO[C@@H]1[C@@H](O[C@H]2O[C@@H](C)[C@H](O[C@@H]3C[C@](C)(O)[C@H](O)[C@@H](C)O3)[C@@H](N(C)C)[C@@H]2O)[C@@H](CC=O)C[C@@H](C)[C@@H](O[C@H]2CC[C@H](N(C)C)[C@H](C)O2)/C=C/C=C/C[C@@H](C)OC(=O)C[C@H]1O`, the “activity change, negative = inhibition” value was -9.9%.

As to `COCCNCc1ccc(-c2cc3nccc(Oc4ccc(NC(=S)NC(=O)Cc5ccc(F)cc5)cc4F)c3s2)nc1`, the “activity change, negative = inhibition” value is 13.7%.

Regarding `Cc1ccn(-c2cc(Cl)ccc2[C@@H](Oc2cc(-c3ccc(C[C@H](N)C(=O)O)cc3)nc(N)n2)C(F)(F)F)n1`, the “activity change, negative = inhibition” value was 46.6%.
